Measurements published in PubChem BioAssay (NCI).
About 79,000 compounds went through this panel and 15% of them were active in at least one assay; those are over-represented in the sample as a whole. Unmarked numbers belong to inactive results. The source made the active and inactive calls. Rule as the data show it: active = growth inhibition above about 70%; inactive = the rest.

What was measured:
[1] = NCI Yeast Anticancer Drug Screen. Data for the rad50 strain (AID 155);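 also: 0% = growth of vehicle-only cultures of the same strain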; settings: S. cerevisiae rad50 strain growth inhibition; at 50.0 µM; stronger effect = higher value
Outline: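 A DNA repair-deficient yeast mutant serves as the test organism; compound-induced growth inhibition is calculated against vehicle-treated cells.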

[2] = NCI Yeast Anticancer Drug Screen. Data for the mec2-1 strain (AID 157); settings: S. cerevisiae mec2-1 strain, at 50.0 µM, stronger effect = higher value
Outline: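 Growth inhibition is read against vehicle-treated controls after compound exposure of the mec2-1 yeast strain, which is defective in DNA damage repair or cell cycle control.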

[3] = NCI Yeast Anticancer Drug Screen. Data for the sgs1 mgt1 strain (AID 161);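 also: 0% = growth of cultures given vehicle only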; settings: S. cerevisiae sgs1 mgt1 strain, at 50.0 µM, stronger effect = higher value
Outline: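 Yeast cells carrying a defined DNA-repair defect were exposed to test compounds. Growth inhibition was measured relative to vehicle-treated controls.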

[4] = NCI Yeast Anticancer Drug Screen. Data for the cln2 rad14 strain (AID 165);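 also: 0% = growth equal to vehicle treated cultures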; settings: S. cerevisiae cln2 rad14 strain, at 50.0 µM, stronger effect = higher value
Outline: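 Growth inhibition, relative to vehicle-treated controls, is the read-out. The test organism is a yeast strain with defined genetic alterations, cln2 rad14.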

[5] = NCI Yeast Anticancer Drug Screen. Data for the bub3 strain (AID 167); settings: S. cerevisiae bub3 mutant strain, at 50.0 µM, stronger effect = higher value
Outline: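 Inhibition values come from growth of compound-treated mutant yeast normalised to vehicle-treated controls.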

[6] = NCI Yeast Anticancer Drug Screen. Data for the mlh1 rad18 strain (AID 175); settings: S. cerevisiae mlh1 rad18 strain growth inhibition; at 50.0 µM; stronger effect = higher value
Outline: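 Cells of a genetically altered yeast strain, deficient in DNA damage repair, were treated with compound. Their growth was then compared with that of vehicle-treated cultures to give inhibition.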

SMILES	growth inhibition [1]	growth inhibition [2] [%]	growth inhibition [3]	growth inhibition [4]	growth inhibition [5] [%]	growth inhibition [6]
COCOS(C)(=O)=O	-4.05%	-14.3	-2.85%	4.8%	9.4	-3.65%
CCC(CCCCCc1ccccc1)(C(=O)O)C(=O)O	-0.7%	10.8	21.7%	-55%	-5.2	-2.95%
COc1ccc2c(c1)CC1(CC2)CCN(CCCN(C)C)CC1	-32.3%	-7.85	-22.2%	10.6%	-9.7	-42.3%
O=C(O)c1ccc(N2CCOCC2)cc1	-20%	-13.5	-15.4%	-15.6%	-9.3	6.6%
c1ccc(CC2=NCCc3ccccc32)cc1	-16.4%	-28.3	-3.3%	1.15%	-2.6	-8.7%
O=C(O)C(CCCN1C(=O)c2ccccc2C1=O)N1C(=O)c2ccccc2C1=O (configuration not stated)	-13.1%	-3.3	-12.3%	-13.8%	-0.35	-6.95%
CCc1cccc(CC)c1NC(=O)Nc1cc(Cl)ccc1C	1.8%	6.45	5.4%	-8.45%	30.1	7.9%
CCCCC(O)(CCC)CCCC	-8.75%	-6.95	3.75%	-36.9%	-1.25	2.55%
O=[N+]([O-])c1ccc2nc(C(F)(F)F)cc(Cl)c2c1	7.35%	5.3	2%	-66.9%	-1.1	-9.75%
CC(C)CCCC(C)C1CCC2C3CCC4CC(N5CCCCC5)CCC4(C)C3CCC12C (configuration not stated)	5.5%	-9.6	-16.1%	-20.8%	4.55	17.1%
CC(=O)/C(C(=N)C(=O)c1ccccc1)=C(\C)O	-12.1%	22.5	3.5%	-16.6%	4.3	0.25%
CC[N+]1(C)CCC(O)(c2ccccc2)C(C(=O)c2ccccc2)C1 (configuration not stated)	3.5%	-6.1	-5.55%	34.1%	6.1	11.3%
CCOC(=O)C(C)C(=O)NCc1ccccc1 (configuration not stated)	-4.55%	-4.9	-6.8%	-43.5%	9.35	11.3%
Cc1cc(NC(=O)CCc2ccc(N3C(N)=NC(N)=NC3(C)C)cc2)ccc1S(=O)(=O)O	38.1%	-5.55	8.05%	-14.4%	2.05	-5.55%
O=C(NCCCl)NCc1ccco1	-6.6%	0.9	-3.55%	-39.2%	-4.85	-0.9%
Nc1cccc(N)n1	7.65%	-12.2	-15.8%	5.7%	-0.7	-14.6%
COc1ccccc1Nc1nc(-c2ccc([N+](=O)[O-])o2)cs1	70.6% (active)	36.2	87.1% (active)	92.8% (active)	44	92.3% (active)
CN(CC(=O)O)c1ncc2c(n1)-c1ccccc1SC2	20.5%	4.95	5.15%	10.3%	-14.3	-6.3%
C[N+](C)(C)CCCSc1nc2ccccc2[nH]1	9.6%	-7.15	-52%	-30.9%	-24.4	-15.5%

SMILES	growth inhibition [1]	growth inhibition [2] [%]	growth inhibition [3]	growth inhibition [4]	growth inhibition [5] [%]	growth inhibition [6]
O=[N+]([O-])c1ccc(N=Nc2c(O)c3ccccc3c3ccccc23)c([N+](=O)[O-])c1	46.6%	10.3	27.9%	25.9%	6.1	23.2%
CCCCc1ccc(-n2cnc3c(=O)[nH]c(N)nc32)cc1	5.15%	29	-8.3%	-0.4%	30.8	26.5%
COc1c(O)c2ccccc2c2cc(O)ccc12	6.8%	25.1	23.6%	-14.2%	56.4	10.2%
CCC(C(=O)O)C(=O)O.[NH-]CC1CCCC[N-]1.[Pt+2]	7.7%	-3.6	2.55%	7.95%	-39.5	-34.7%
CCC1CN2CCc3cc(OC)c(OC)cc3C2CC12CO2 (configuration not stated)	-5.6%	-21.3	3.15%	-2.5%	48.8	-36.1%
CC(=O)OC1CN(c2ccc(Br)cc2)CC(OC(C)=O)CN(c2ccc(Br)cc2)C1 (configuration not stated)	6.25%	9.7	-13.8%	-32.9%	-5.55	-13.3%
Cc1ccc(I)cc1	-59.4%	-32.6	-33.9%	-7.5%	-2.9	-19.1%
N#C/C(=C\c1ccc2c(c1)OCO2)C(=O)N/N=C/c1ccc2c(c1)OCO2	4.6%	17.3	5.4%	-13.7%	-0.1	2.95%
CCCCc1nc2c([nH]1)c(=O)n(C)c(=O)n2C	8.1%	-10.9	5.2%	4.85%	-36.5	4.25%
CCN(CC)C(=O)c1ccc(C(C)C)cc1	20.4%	14.8	27.9%	6.6%	18.3	25.8%
CSc1cc(/C=C/c2ccccc2)ccc1[N+](=O)[O-]	1.65%	0.95	4.95%	15%	14.3	4.45%
CCn1c(=O)c2[nH]c(Br)nc2n(CC)c1=O	1.95%	-0.6	5.95%	-6.85%	0.3	-9.45%
C=CCCCCCCCCC(=O)NCC1CC1	-10.8%	-7.1	2.5%	-44.8%	-27.9	-4.75%
CCOC(=O)CSC(=O)NCCCl	21.1%	-0.5	-2.8%	8.45%	17.6	9.1%
CN(C)c1ccc(C2(c3ccc(N(C)C)cc3)OC(=O)c3cc(N(C)C)ccc32)cc1	4.55%	-6.2	-0.75%	-31.7%	16.4	33.7%
O=c1[nH]cnc2c1nnn2CCCCCCCCCCCCn1nnc2c(=O)[nH]cnc21	-5.9%	-10.2	4.5%	-4.2%	12.7	24.8%
COC1=CC(=O)C=C(OC)C1=O	-2.55%	-12.8	-28.6%	6.25%	-25.4	-11.6%
Cc1cccc2c1c1ccc3c(c1n2C)C(=O)C=CC3=O	5.05%	-12.4	4.6%	18.6%	-11.2	-5%
